# Source: PubChem BioAssay
# An excerpt weighted towards active compounds, which were near 1.2% of everything screened.
# Keap1-Nrf2 PPI: inhibitors of human Keap1-Nrf2 protein-protein interaction; 0.15% of 340,000 active; Q14145; inhibition, % at 9.4 µM; Keap1 Kelch-Nrf2 peptide fluorescence polarization, 1536-well; AID 504523; in the data active means inhibition above about 12%;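 further: human Keap1 Kelch domain with fluorescein labeled Nrf2 9mer peptide probe; 0% = neutral control wells and 100% = peptide positive control; higher means more block of Keap1 binding to Nrf2 peptide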
# Target sequence (Q14145 whole entry, looked up, the tested form may be a part): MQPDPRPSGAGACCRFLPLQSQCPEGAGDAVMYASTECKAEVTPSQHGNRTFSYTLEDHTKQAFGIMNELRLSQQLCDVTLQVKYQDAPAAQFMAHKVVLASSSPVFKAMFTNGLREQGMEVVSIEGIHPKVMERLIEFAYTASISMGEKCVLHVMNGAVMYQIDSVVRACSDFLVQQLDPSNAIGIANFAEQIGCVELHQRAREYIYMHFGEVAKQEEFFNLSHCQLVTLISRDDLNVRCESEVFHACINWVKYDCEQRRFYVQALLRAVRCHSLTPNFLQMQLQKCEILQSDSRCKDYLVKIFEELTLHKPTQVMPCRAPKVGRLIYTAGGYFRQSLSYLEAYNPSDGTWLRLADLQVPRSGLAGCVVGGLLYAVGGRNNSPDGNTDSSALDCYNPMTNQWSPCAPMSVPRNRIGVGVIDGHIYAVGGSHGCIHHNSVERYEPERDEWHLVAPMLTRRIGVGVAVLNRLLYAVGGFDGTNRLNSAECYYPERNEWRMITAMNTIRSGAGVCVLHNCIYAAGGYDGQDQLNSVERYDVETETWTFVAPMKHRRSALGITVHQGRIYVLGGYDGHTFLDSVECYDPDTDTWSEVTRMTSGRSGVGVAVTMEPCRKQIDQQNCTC
# MEX-5 binding: C. elegans MEX-5 TCR-2 RNA binding activity; 0.38% of 300,000 active; MEX-5/FITC-TCR2 RNA binding, fluorescence polarization; hits give low values; activity score (negative = inhibition of binding), % at 10 µM;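 active means inhibition past about -25% in most replicates, and total fluorescence under double the plate's negative control median, limit read from the data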;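 further: 0% = DMSO and -100% = 5 µM competing unlabeled TCR2 RNA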
# E coli Lon inh: inhibitors of E. coli Lon protease; 0.42% of 360,000 active; inhibition, % at 7.94 µM; purified E. coli Lon protease, fluorescence polarization; P0A9M0; in the data active means inhibition above about 13%, passing the limit was not always enough;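 further: 0% = enzyme with probe and DMSO and 100% = no enzyme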
# Bcl-xL primary: Bcl-xL (human) inhibition | GST-Bcl-xL / FITC-Bim BH3 peptide fluorescence polarization | 0.7% of 320,000 active | inhibition, % at 10.9 µM | AID 2129;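 active means inhibition above the mean of all tested compounds plus 3 SD, cutoff set per campaign, cut at about 30% in these data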;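 further: 0% = DMSO wells and 100% = unlabeled Bim-BH3 peptide competitor; inhibitors lower millipolarization by displacing the labeled peptide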
# GLD-1 RNA inh: GLD-1-TGE RNA interaction inhibition (C. elegans); purified GLD-1 + fluorescein TGE RNA, fluorescence polarization; inhibition, % at 5.96 µM; 0.44% of 320,000 active; AID 2280; Q17339;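 active means percent inhibition above a per-plate cutoff, the plate mean of test compounds plus 3 SD, cut at about 30% in these data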;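 further: 0% = DMSO wells with GLD-1 and probe and 100% = wells lacking GLD-1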
# C-LANA FP: blocks KSHV LANA C-terminal domain binding to DNA; 0.078% of 340,000 active; AID 504423; inhibition, % at 9 µM; MBP-C-LANA/FAM-LBS DNA binding, fluorescence polarization;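 active means highest replicate inhibition at or above 60% at 9 µM, even if other replicates fall short; inactive means all replicates below 60% inhibition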;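 further: 0% = neutral control wells and 100% = 4 µM acridine orange control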
# Keap1 Kelch bind: binds and thermally shifts human Keap1 Kelch domain; Keap1 Kelch thermal shift, delta Tm; hits give high values; max delta Tm, degrees C; shares compounds with Keap1-Nrf2 PPI; 8% of 400 active; AID 651823; in the data active means max delta Tm above about 0.48 degrees C
# Dye-only ctr: shifts Sypro Orange melt without protein, a false positive | 140 tested, under 10 active | shares compounds with Keap1-Nrf2 PPI | delta Tm, degrees C (concentration not given with the values) | Sypro Orange dye-only thermal melt, no protein, delta Tm; top dose 26 µM;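 active means at highest dose tested, delta Tm positive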
# An asterisk follows results filed as active; / = no result shown.
SMILES,Keap1-Nrf2 PPI,MEX-5 binding,E coli Lon inh,Bcl-xL primary,GLD-1 RNA inh,C-LANA FP,Keap1 Kelch bind,others
O=C(NNC(=O)c1ccc(Br)o1)c1csc(N2CCOCC2)n1,46*,/,-1,0,6,27,-0.12,Dye-only ctr=-24
OC(Cc1ccncc1)(c1ccccc1)c1ccccc1,28*,1,5,-3,1,-1,-0.11,
CCc1cccc(CC)c1N1C(=O)COCC1=O,/,/,-5,/,/,/,/,
O=S(=O)(Nc1nc2ccccc2nc1NCc1ccco1)c1ccc(Cl)cc1,-2,4,-7,16,4,3,/,
COc1ccc(NC(C)=O)cc1S(=O)(=O)NCc1ccc2c(c1)OCO2,/,/,-1,/,/,/,/,
c1ccc(-c2cn3nc4c(nc3n2)CCCC4)cc1,22*,-37*,7,112*,91*,41,-0.13,Dye-only ctr=-30
CC1(C)CC(=O)C2=C(C1)OC1=C(C2)C(=O)CC(C)(C)C1,21*,0,2,3,0,2,-0.1,
COC(=O)c1ccc2nc(-c3ccc(OC)c(OC)c3)c(Cc3ccc(OC)cc3C)n2c1,/,/,-22,/,/,/,/,
Oc1ccc(Cl)cc1N=Nc1ccccc1,-4,-3,2,6,0,-1,/,
CCCCN1CC(COCc2ccccc2)Oc2cccc(OCCN3C(=O)[C@@H]4[C@H](C3=O)C3C=C[C@H]4C3)c2S1(=O)=O (stereo not given in full),3,/,0,/,/,0,/,
CCc1nc2ccc(C(=O)NCc3ccc(OC)cc3)cn2c1N(C)C(=O)Cc1ccccc1,/,/,-15,/,/,/,/,
O=C1NC(c2cc(Cl)cc([N+](=O)[O-])c2O)Nc2ccccc21 (stereo not given),49*,1,1,4,0,1,0.25,
C=CCn1c(=O)/c(=C/c2ccsc2)s/c1=C(\C#N)C(=O)NCCN1CCOCC1,13*,/,-14,/,/,-3,-0.15,
COC(=O)c1cc(C)nc2c1c(C)nn2-c1ccccc1,44*,/,0,1,1,20,-0.15,Dye-only ctr=-28
CC(=O)c1ccsc1-c1c(C)cc2oc(=O)cc(-c3ccccc3)c2c1C,-5,/,2,/,/,-3,/,
Cc1cccn2c(=O)c3cc(S(=O)(=O)c4ccccc4)c(=N)n(Cc4cccnc4)c3nc12,20*,-31*,13,1,-1,31,-0.02,
Cc1ccc(-n2nnnc2SCC(=O)c2c(N)n(C3CC3)c(=O)[nH]c2=O)cc1,42*,/,-1,4,2,22,-0.08,
O=C(Nc1ccccc1N1CCCC1)c1ccc([N+](=O)[O-])o1,-5,5,-13,9,1,2,/,
CC(C)n1nnnc1C1c2ccccc2C(=O)N1Cc1ccccc1 (stereo not given),/,/,-4,/,/,/,/,
CC(C)CC(=O)NC(c1cccs1)c1ccc2cccnc2c1O (stereo not given),-1,-2,4,7,4,1,/,
Cc1ccc(C)c(N2CCN(C(=O)c3cc4ccccn4n3)CC2)c1,16*,-29*,9,49*,24,44,0.38,Dye-only ctr=-28
O=C(COC(=O)c1ccc([N+](=O)[O-])s1)Nc1cccc(S(=O)(=O)NC2=NCCCCC2)c1,53*,0,-6,-1,5,6,-0.13,
COC(=O)c1cccc(NC(=O)NC(=O)c2ccc(Cl)cc2)c1,44*,2,-2,1,2,27,-0.01,
O=C(Cc1ccc(S(=O)(=O)N2CCCC2)s1)Nc1nc2c(s1)CCCC2,13*,1,-18,11,4,10,-0.08,Dye-only ctr=-29
N#Cc1c(-c2cccnc2)cc(-c2ccccc2)nc1N,/,1,-3,0,-1,/,/,
SMILES,Keap1-Nrf2 PPI,MEX-5 binding,E coli Lon inh,Bcl-xL primary,GLD-1 RNA inh,C-LANA FP,Keap1 Kelch bind,others
CCCCCSc1nnc2c(n1)OC(C)N(C(C)=O)c1ccccc1-2 (stereo not given),13*,-4,-4,5,3,0,-0.03,
CC1Cc2cc(/C=C3/SC(N4CCC(C(N)=O)CC4)=NC3=O)ccc2O1 (stereo not given),21*,-3,1,4,1,11,-0.12,
N#C/C(=C\c1ccc(O)cc1)C(=O)N1CCCC1,-4,2,4,4,9,-1,/,
O=[N+]([O-])c1cncc([N+](=O)[O-])c1Nc1cccc(O)c1,35*,-1,-13,1,-6,27,-0.14,
CCN1/C(=C/C=C/C=C/C=C/c2sc3ccccc3[n+]2CC)Sc2ccccc21,0,27,-32,7,-131,2,/,
CCN(CC)c1ccc2cc(S(=O)(=O)c3ccc(Cl)cc3)c(=O)oc2c1,33*,-6,-38,-1,-28,41,0.91,Dye-only ctr=-23
CN(C)CCNC(=O)c1c(NC(=O)c2ccccc2)sc2c1CCCC2,17*,2,-12,2,-4,/,-0.15,
c1ccc(Nc2nc3ccccc3n3nnnc23)cc1,24*,1,-30,36*,5,12,-0.12,Dye-only ctr=-28
CCCCN(C=O)c1c(CC)nc2ccc(C(=O)NCCCn3ccnc3)cn12,/,/,-3,/,/,/,/,
CCOC(=O)C1=C(C)NC(C)=C(C(=O)OCC)C1c1ccc([N+](=O)[O-])s1,39*,-1,8,0,-1,20,-0.11,
COc1ccc(/C=c2\s/c(=C(/C#N)C(=O)NCc3ccco3)n(-c3ccccc3)c2=O)cc1,13*,-11,-11,2,-5,13,-0.02,
C=CCOc1ccc(CNc2ccc(NC(=O)CC(C)C)cc2)cc1OC,17*,0,-3,5,5,1,-0.12,
O=C(NCC1CCN(c2ccc(S(=O)(=O)N3CCOCC3)cc2)CC1)c1cccc(Cl)c1,0,3,-8,2,1,1,/,
Cc1ccc(S(=O)(=O)NCC(=O)OCC(=O)NCc2ccco2)cc1,1,/,8,/,0,0,/,
CN(C)CCN1CCN(C(c2ccnc3ccccc23)c2nnnn2-c2ccc3c(c2)OCCO3)CC1 (stereo not given),/,/,3,/,/,/,/,
